Source: PubChem (National Center for Advancing Translational Sciences (NCATS))
LASV entry inh – qHTS for Inhibitors of binding or entry into cells for Lassa Virus | 1.2% of 300,000 active | Lassa virus pseudotype entry inhibition, cell reporter | Potency, µM (highest dose often 37.9 µM), for inactives: top-dose activity change, negative = inhibition, usual class: inhibitors; calls by dose curve; tested in HEK293 cells; note: potency is the fitted concentration of half-maximal effect; % is set by controls: 0 for no effect and ±100 for the full control effect; nearly all actives have a fitted effect of over 50% in size
Cycloheximide cs – Cycloheximide Counterscreen for Small Molecule Inhibitors of Shiga Toxin | cell reporter, cycloheximide protein synthesis inhibition counterscreen | max response, % | 12% of 300,000 active | AID 2314, 2010; in the data active = max response mostly above about 13%, no sharp cut-off; inactive = mostly below about 14%; note: read at 38.3 µM for the half of the compounds with a filed dose; 0% is about no effect
AMA1-RON2 inh – qHTS for Inhibitors of AMA1-RON; Towards Development of Antimalarial Drug Lead: Primary Screen. Plasmodium falciparum AMA1 (3D7) - RON2 peptide interaction. AlphaScreen AMA1-biotinylated RON2 peptide binding. Potency, µM (titrated, usually from 58.2 µM), for the others: top-dose activity change, negative = inhibition, most hits filed as inhibitors. 0.2% of 360,000 active. AID 720542, 2013; active = well fitted inhibition curve with a large enough effect; inconclusive = small, poorly fitted or top-dose-only effect; inactive = no such curve, though single readings can be large or run the other way;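 note: potency is the fitted concentration of half-maximal effect; 0% = vehicle wells and -100% = peptide control; nearly all actives have a fitted effect of over 45% in size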
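AMA1 (3D7) with his tag at 25 nM final met compounds first, then biotinylated RON2 peptide at 25 nM; detection used donor plus acceptor beads, 10 µg/mL apiece, read by AlphaScreen after 30 min at room temperature.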
Marburg entry inh – qHTS for inhibitors of binding or entry into cells for Marburg Virus; Potency, µM (top dose mostly 37.8 µM), without a hit: top-dose activity change, negative = inhibition, most hits filed as inhibitors; 1.8% of 300,000 active; AID 540276, 2011; Marburg virus pseudotyped entry inhibition, cell reporter; calls by dose curve; tested in HEK293 cells; note: potency is the fitted concentration of half-maximal effect; % is set by controls: 0 for no effect and ±100 for the full control effect
Shiga inhibitor – A qHTS for Small Molecule Inhibitors of Shiga Toxin; inhibition, % at 38.7 µM; AID 2315, 2010; Vero cells, Shiga toxin protein synthesis inhibition reporter; 9.2% of 290,000 active; in the data active = inhibition mostly above about 28%, no sharp cut-off; inactive = mostly below about 43%; note: 0% is about no effect
* marks the source's active call; other numbers are inactive results; u = inconclusive; x = no result shown; [ ] = dose if it differs, or a comment. This is one part of a sample in which hits are shown more often than they occur.

SMILES	LASV entry inh	Cycloheximide cs	AMA1-RON2 inh	Marburg entry inh	Shiga inhibitor
CN1C[C@@H]2[C@@H]3C(=O)N(Cc4ccccc4)C(=O)[C@@H]3[C@](C)(C1=O)N2C(=O)c1ccc(Br)cc1	x	x	-6%	x	x
CC(C)(C)N(Cc1ccccc1)C(=O)COC(=O)C1CC(=O)N(Cc2ccccc2)C1 (stereo not given)	5%	x	16%	-1%[46.1 µM]	x
COc1cc(-c2nn3c(-c4ccccc4)nnc3s2)cc(OC)c1OC	-22%	-1	-1%	u	-10
COc1ccc(N=CC2=C(O)CCCC2=O)cc1	-17%	37*	-3%	1%	76*
Cc1ccc(C(=O)CSC2=C(C#N)C(c3ccco3)C3=C(CCCC3=O)N2)cc1 (stereo not given)	u	18*	-19%	u	-18
O=C(O)/C=C/c1nc(-c2ccccc2)n2ccccc12	1%	71*	19%	u	79*
COc1ccc(N2CCOCC2)c(NC(=O)c2ccc(Br)o2)c1	-4%	-2	-9%	u	-4
CCCCCC(=O)N1C[C@@H](O)[C@H](n2cc(COC(=O)c3ccccc3)nn2)C[C@@H]1c1ccccc1	x	x	-7%	x	x
Cc1noc(C)c1C(c1ccccc1)S(=O)(=O)c1ccccc1 (stereo not given)	u	-4	5%[11.6 µM]	u	2
N#C/C(C(=O)N1CCCCC1)=C1/N=C(N)c2ccccc21	u	16*	17%	u	37
O=C(Nc1ccc(F)cc1F)c1noc2c1CCC2	u	35*	-21%	0%	59*
CC(C)C(=O)OCC(=O)NCc1ccccc1Cl	0%	29*	-4%	7%[46.1 µM]	28
CCOc1ccccc1CNC(=O)c1ccc(CS(=O)Cc2cccc(Cl)c2)o1 (stereo not given)	-1%[46.1 µM]	x	x	x	x
Cc1cccc(C(=O)Nc2sc3c(c2C(=O)O)CCCC3)c1	u	47*	-5%	2µM*	93*
Nc1ccccc1SCC(=O)Nc1nccs1	u	4	4%	u	10
COc1ccc(OCCC(=O)NC2=NCCS2)cc1	1%	27*	1%	27%	62
CN(C)c1ccc(CN(CC2CCCO2)C(=O)c2cc3ccccc3o2)cc1 (stereo not given)	u	x	16µM*	-21%	x
CN(C)c1ccc(CNC(=O)C2Cc3c(-c4ccccc4Oc4ccccc4)ccnc3O2)cc1 (stereo not given)	x	x	10µM*	x	x
CCc1nc2ccc(C(=O)NCCc3ccc(OC)c(OC)c3)cc2nc1CC	-22%[46.1 µM]	-6	3%	x	3
CCN1C(=O)C(=O)N(CC(=O)Nc2ccccc2OC(F)F)C1=O	x	x	-9%	x	x
Nc1ccccc1SCC(=O)Nc1nc(-c2ccccc2)cs1	u	20*	u	u	62
CCOC(=O)C1CCCc2c1[nH]c1c(C(N)=O)cccc21 (stereo not given)	0%	8	-3%	-7%	15
COc1ccc(/C=N/N2C(=N)SCC2=O)cc1	u	14*	25%	u	29
Cc1ccccc1OCCN(C#N)c1nc(N(C)C)nc(N(C)C)n1	u	1	7%	u	9
CCC(=O)Nc1cccc(NC(=O)c2ccc3c(c2)OCCO3)c1	12%	50*	2%	7%	56*
COc1ccc(NC(=O)C#Cc2ccccc2)cc1OC	-9%[46.1 µM]	13*	8%	u	39
CSc1ccccc1NC(=O)Nc1ccc(Cl)cc1	u	55*	-1%	u	83
Cc1cccc(NC(=O)c2cccc(NC(=O)c3ccccc3)c2)n1	2%[46.1 µM]	-3	0%	u	8
CN(C)CCNC(=S)Nc1ccc(Cl)cc1Cl	10%	23*	2%	u	30
